Source: PMC11447256

Tests used:
Coatomer subunit gamma-1 = Coatomer subunit gamma-1 (UniProt Q9Y678); assay: cross-linking mass spectrometry
[1] = target: T-complex protein 1 subunit delta (UniProt P50991); assay: co-fractionation; cross-linking mass spectrometry
Protein S100-A10 = Protein S100-A10 (UniProt P60903); assay: cross-link between two proteins; cross-linking mass spectrometry
[2] = target: Phosphoglycerate kinase 2 (UniProt P07205); assay: co-fractionation; co-fractionation; cross-linking mass spectrometry
Sequence of Phosphoglycerate kinase 2 (P07205 whole entry): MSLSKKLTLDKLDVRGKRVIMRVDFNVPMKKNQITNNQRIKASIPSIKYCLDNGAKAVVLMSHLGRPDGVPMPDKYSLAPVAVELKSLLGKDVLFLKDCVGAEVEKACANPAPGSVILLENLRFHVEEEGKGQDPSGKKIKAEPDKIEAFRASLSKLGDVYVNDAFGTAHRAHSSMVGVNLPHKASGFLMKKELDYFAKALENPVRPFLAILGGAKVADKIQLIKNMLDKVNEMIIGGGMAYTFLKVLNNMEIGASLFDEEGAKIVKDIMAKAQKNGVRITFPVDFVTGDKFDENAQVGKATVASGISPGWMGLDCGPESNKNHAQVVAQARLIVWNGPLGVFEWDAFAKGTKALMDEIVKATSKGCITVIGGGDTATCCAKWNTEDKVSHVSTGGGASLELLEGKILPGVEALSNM

[3] = target: 26S proteasome non-ATPase regulatory subunit 5 (UniProt Q16401); assay: cross-link between two proteins; cross-linking mass spectrometry; two-hybrid or complementation screen
Sequence of 26S proteasome non-ATPase regulatory subunit 5 (Q16401 whole entry): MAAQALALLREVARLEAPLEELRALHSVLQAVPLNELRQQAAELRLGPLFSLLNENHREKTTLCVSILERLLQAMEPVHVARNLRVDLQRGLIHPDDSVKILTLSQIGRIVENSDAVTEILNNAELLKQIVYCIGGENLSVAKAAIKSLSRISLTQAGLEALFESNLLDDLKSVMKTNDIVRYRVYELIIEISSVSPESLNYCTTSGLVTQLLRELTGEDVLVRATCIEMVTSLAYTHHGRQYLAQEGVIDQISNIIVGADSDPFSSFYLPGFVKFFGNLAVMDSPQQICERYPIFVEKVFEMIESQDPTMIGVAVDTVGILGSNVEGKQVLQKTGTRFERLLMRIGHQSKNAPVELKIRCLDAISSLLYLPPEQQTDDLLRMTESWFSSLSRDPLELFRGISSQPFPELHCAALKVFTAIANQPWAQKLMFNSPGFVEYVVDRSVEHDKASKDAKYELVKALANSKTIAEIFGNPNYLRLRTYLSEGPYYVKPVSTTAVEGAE

Sequence of Protein S100-A10 (P60903 whole entry): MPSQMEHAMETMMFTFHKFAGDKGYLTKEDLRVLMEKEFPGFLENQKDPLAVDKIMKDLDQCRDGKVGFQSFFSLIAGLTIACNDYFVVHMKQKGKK
Sequence of T-complex protein 1 subunit delta (P50991 whole entry, stated change not applied, one chain of several): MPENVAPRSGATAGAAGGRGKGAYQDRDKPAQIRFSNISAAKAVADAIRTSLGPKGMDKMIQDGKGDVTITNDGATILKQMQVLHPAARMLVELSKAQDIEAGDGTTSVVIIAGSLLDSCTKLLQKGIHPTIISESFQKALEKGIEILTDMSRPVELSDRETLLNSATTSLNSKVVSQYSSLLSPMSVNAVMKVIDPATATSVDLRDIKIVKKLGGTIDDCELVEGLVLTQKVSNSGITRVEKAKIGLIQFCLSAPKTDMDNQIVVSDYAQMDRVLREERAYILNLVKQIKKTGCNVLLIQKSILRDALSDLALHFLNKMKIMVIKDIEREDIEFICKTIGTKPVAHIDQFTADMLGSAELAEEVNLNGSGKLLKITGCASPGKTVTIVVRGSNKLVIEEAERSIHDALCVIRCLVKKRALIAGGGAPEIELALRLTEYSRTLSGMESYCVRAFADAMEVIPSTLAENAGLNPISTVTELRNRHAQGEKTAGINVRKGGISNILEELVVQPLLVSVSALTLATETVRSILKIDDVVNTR
Sequence of Coatomer subunit gamma-1 (Q9Y678 whole entry): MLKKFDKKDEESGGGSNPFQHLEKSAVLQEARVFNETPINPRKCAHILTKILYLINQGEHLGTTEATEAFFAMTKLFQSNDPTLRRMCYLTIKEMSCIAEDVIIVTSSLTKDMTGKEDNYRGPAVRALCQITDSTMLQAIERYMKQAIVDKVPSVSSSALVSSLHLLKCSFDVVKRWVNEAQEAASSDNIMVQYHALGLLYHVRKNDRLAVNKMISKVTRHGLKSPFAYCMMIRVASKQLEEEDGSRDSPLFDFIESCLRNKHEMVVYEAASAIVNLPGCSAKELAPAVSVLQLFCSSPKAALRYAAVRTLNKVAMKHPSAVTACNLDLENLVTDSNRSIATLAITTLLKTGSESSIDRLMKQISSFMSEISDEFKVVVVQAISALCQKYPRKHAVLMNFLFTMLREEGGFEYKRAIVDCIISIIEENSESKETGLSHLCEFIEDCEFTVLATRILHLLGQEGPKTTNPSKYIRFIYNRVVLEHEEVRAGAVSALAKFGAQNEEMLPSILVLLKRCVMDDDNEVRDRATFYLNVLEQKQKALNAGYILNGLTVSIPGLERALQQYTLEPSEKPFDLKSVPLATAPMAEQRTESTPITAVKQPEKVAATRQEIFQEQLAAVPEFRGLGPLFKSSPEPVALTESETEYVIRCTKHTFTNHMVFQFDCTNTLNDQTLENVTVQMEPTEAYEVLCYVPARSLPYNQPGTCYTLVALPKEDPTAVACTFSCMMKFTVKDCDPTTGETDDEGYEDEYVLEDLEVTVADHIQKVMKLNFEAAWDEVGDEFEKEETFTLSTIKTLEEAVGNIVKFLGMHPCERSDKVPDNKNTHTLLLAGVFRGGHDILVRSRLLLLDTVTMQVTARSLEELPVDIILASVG

## Coatomer subunit beta, P53618
Coatomer subunit gamma-1
  listed as a hit: yes

## T-complex protein 1 subunit gamma, P49368
[1]
  listed as a hit: yes

## Putative annexin A2-like protein, A6NMY6
Protein S100-A10
  listed as a hit: yes

## Phosphoglycerate kinase 1, P00558
[2]
  listed as a hit: yes

## 26S proteasome regulatory subunit 7, P35998
[3]
  listed as a hit: yes
